MITF TRPM1 HTS = MITF TRPM1 promoter activation in melanoma cells. AID 588334. 300,000 compounds, 0.75% hits. SK-MEL-5 TRPM1-promoter luciferase, 24 h; % of positive control, neutral wells = 0. activation, % at 12.5 µM;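 active = mean activation of at least 80% with every replicate also reaching 80%; inconclusive = mean reaches 80% but some replicate falls short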
Wnt act = Wnt/beta-catenin pathway activation; 300,000 compounds, 1.2% hits; activation, % at 9.35 µM; Wnt/beta-catenin reporter cell assay, activator, plate reader; in the data active = activation above about 30%, passing the limit was not always enough; inconclusive = no clear call, values can overlap the other calls
C2C12 statin = suppression of simvastatin myotoxicity; 330,000 compounds, 0.78% hits; C2C12 myotubes + simvastatin, ATP luminescence, 48 h; scaled: DMSO 0, geranylgeraniol control 100; rescue of ATP level, % at 7.49 µM;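 active = mean ATP rescue above about 67%, or every replicate alone reaching that limit, limit read from the data, passing the limit was not always enough; inconclusive = no clear call, values can overlap the other calls; inactive = mean under the limit and some replicate under it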;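 note: myotubes were challenged with 10 µM simvastatin during compound exposure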
TRPM1 prom inh = inhibitors of MITF-driven TRPM1 promoter in melanoma cells; inhibition, % at 12.5 µM; AID 488899; 330,000 compounds, 0.83% hits; SK-MEL-5 TRPM1 promoter luciferase, 24 h;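 active = mean inhibition across replicates of 60% or more, whatever share of single replicates reaches that level; inconclusive = some that reach 60%, reason not given; inactive = mean inhibition across replicates below 60%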
EBV LMP1 NFkB = inhibitors of Epstein-Barr LMP1-induced NF-kappaB reporter; LMP1-induced NF-kappaB luciferase reporter cells, luminescence; inhibition, % at 12.5 µM; 350,000 compounds, 0.69% hits; AID 504558; in the data active = inhibition above about 41%; inconclusive = no clear call, values can overlap the other calls
esBAF inh = SWI/SNF esBAF complex inhibition; mouse ES cells, Bmi1-luciferase knock-in reporter, 24 h; 100% = twice the neutral-well signal; reporter increase, % at 12.5 µM; 350,000 compounds, 2% hits; in the data active = activation above about 40%; inconclusive = no clear call, values can overlap the other calls;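 note: a rise in the Bmi1 reporter signal indicates esBAF inhibition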
A number is an active result; 0 = inactive; ? = inconclusive; - = no result shown. The list is not random: actives were taken first. Their share in the collection is about 4%.

SMILES | MITF TRPM1 HTS | Wnt act | C2C12 statin | TRPM1 prom inh | EBV LMP1 NFkB | esBAF inh
O=C(N/N=C/c1sc(N2CCOCC2)nc1-c1ccccc1)c1cccc(S(=O)(=O)N2CCOCC2)c1 | 0 | 0 | 0 | 65.2 | 0 | 0
O=C(C[C@H]1C[C@H]2c3cc(NC(=O)c4ccc5c(c4)OCO5)ccc3O[C@H]2[C@H](CO)O1)NCc1cccc(F)c1 | - | - | 0 | - | - | 0
CCOc1ccc(C2=Nc3ccccc3C(c3ccc(N4CCOCC4)cc3)=NN2)cc1 | - | - | 0 | 0 | 0 | 50.1
CCSc1nc(-c2ccccc2)nc(C(Cl)Cl)n1 | 0 | 0 | 0 | 96 | 67 | 0
Cc1ccc(/C=C/C(=O)Nc2cc(C)on2)cc1 | 0 | 35 | 0 | 0 | 0 | 0
O=C(O)c1ccc(S(=O)(=O)NCC2CCCO2)cc1 (stereo unspecified) | 0 | 0 | 0 | 0 | 0 | 0
Cc1noc(C)c1NC(=O)N(C)C[C@@H]1Oc2ccc(NC(=O)Nc3ccccc3)cc2C(=O)N([C@@H](C)CO)C[C@@H]1C | - | - | 0 | - | - | 0
O=C(CC1Nc2ccccc2NC1=O)Nc1ccc2c(c1)OCO2 (stereo unspecified) | 0 | 0 | 0 | 0 | 0 | 47
O=C(O)c1ccc(/C=N/NC(=O)c2ccc(F)cc2)cc1 | 0 | 0 | - | 0 | 0 | -
CC(C)c1cc(CNC(=O)CCc2nnc(CCCc3ccccc3)o2)on1 | 0 | ? | - | 0 | 0 | -
COc1ccc(NC(=O)Cn2c(=O)n(-c3ccc(CC(=O)NCc4ccco4)cc3)c(=O)c3ccccc32)cc1 | 0 | 0 | - | 71 | 0 | -
Cc1ccccc1NC(=O)COC(=O)COc1ccc2c(c1)CCC2 | 0 | 0 | 0 | 0 | 0 | 0
C[C@@H]1CN([C@@H](C)CO)C(=O)c2cc(C#CCN(C)C)cnc2O[C@@H]1CN(C)C(=O)NC1CCCC1 | - | - | 0 | - | - | 0
C/C(=N/NC(=O)c1cccs1)c1cccc(NC(=O)C2CC2)c1 | 0 | - | 0 | 0 | 0 | 0
CCN(CCn1cccn1)C(=O)c1cc(COc2cc(C)ccc2C)on1 | 0 | ? | 0 | 0 | 0 | 70
CCOC(=O)c1ccc(-c2ccc3c(c2)CCC3)nc1C | 0 | 38 | 0 | 0 | 0 | 0
Cc1ccc(C(=O)N/N=C\c2ccccc2[N+](=O)[O-])cn1 | 0 | 0 | 0 | 0 | 0 | 53
CCOc1ccc(C2=Nc3ccc(Br)cc3C(c3ccc(N4CCOCC4)cc3)=NN2)cc1 | 0 | 0 | - | 0 | 0 | -
Cc1ccsc1C1Nc2ccc3ncccc3c2C2=C1C(=O)CCC2 (stereo unspecified) | 0 | - | 79 | 0 | 0 | 0
CCS(=O)(=O)c1ccc2oc(Nc3ccccc3Br)nc2c1 | 100 | 36 | - | 0 | 0 | -
CCOC(=O)C(C)n1nc(/C=C/c2ccccc2)ccc1=O (stereo unspecified) | 0 | 0 | 118 | 0 | 0 | 0
CCCn1ncc(CN2CCN(Cc3ccsc3)C(CCO)C2)c1C (stereo unspecified) | 0 | 0 | 0 | 0 | 0 | 0
Oc1cc(Br)ccc1C=Nc1ccc(N2CCCCC2)cc1 | 0 | 0 | 0 | 0 | 0 | 0
CCN(CC)C(=O)c1cc2c(=O)n3ccccc3nc2s1 | 0 | 0 | 0 | 0 | 0 | 42
COC(=O)c1ccc(Cn2cc(C(F)(F)F)ccc2=O)cc1 | 0 | 0 | - | 0 | 0 | -
SMILES | MITF TRPM1 HTS | Wnt act | C2C12 statin | TRPM1 prom inh | EBV LMP1 NFkB | esBAF inh
O=C(CS(=O)CC(=O)N(CC(=O)NC1CCCC1)C1CCCCC1)Nc1ccc(F)cc1 (stereo unspecified) | 0 | - | 0 | 0 | 0 | 0
Cc1ccc(C)c(OCc2cc(C(=O)NC3CCOC(C)(C)C3)no2)c1 (stereo unspecified) | 0 | 0 | 0 | 0 | 0 | 51
Cc1cccc(NC(=S)NC2CC3C=CC2C3)c1 (stereo unspecified) | 0 | 0 | 100 | 0 | 0 | 0
c1ccc(-c2ccccc2-c2nc(-c3ccncc3)no2)cc1 | 0 | - | - | 0 | 0 | -
COC1=C(Br)C(=O)c2nc(C)ccc2C1=O | - | 0 | 0 | - | 0 | 0
Cc1ccc2nc(-c3ccc4c(c3)OCCO4)cn2c1 | - | 0 | - | 84 | 85 | -
Cc1ccc(C(=O)/C=C/Nc2ccccn2)cc1 | 0 | - | 0 | 71 | 69 | 0
COc1ccc(C(=O)N/N=C\c2ccoc2)cc1 | 0 | 0 | - | 0 | 0 | -
COc1ccc2oc3cc(NCCN(C)C)ccc3c(=O)c2c1 | - | 0 | 0 | - | - | 0
Cc1cccc(Nc2nc(-c3cccs3)cs2)n1 | 0 | 0 | 0 | 0 | 0 | 50
Cc1ccc(-c2cc(C(=O)NCc3ccccn3)c3ccccc3n2)cc1C | 0 | - | 0 | 0 | 0 | 48.4
N#C/C(=C\c1cn(CC(=O)N2CCCCC2)c2ccccc12)C(=O)NCc1ccc2c(c1)OCO2 | 0 | - | - | 0 | 0 | -
CC(C)CC1C(C#N)=C(N)Oc2n[nH]c(-c3ccccc3)c21 (stereo unspecified) | 0 | 32 | 0 | 0 | 0 | 0
c1ccc(N2CCN(c3nc4cc5c(cc4s3)OCO5)CC2)cc1 | 0 | 0 | 0 | 0 | 0 | 49
CCC(=O)Nc1ccc2c(c1)OC[C@H](C)N(C(=O)c1ccccn1)C[C@@H](C)[C@H](OC)CN(C)C2=O | - | - | 0 | - | - | 0
Cc1cc(C(=O)CSc2nnnn2-c2ccccc2)c(C)n1CCc1ccccc1 | 0 | 0 | 107 | 0 | 0 | 0
CCOc1ccc(CCNC(=O)COC(=O)c2cccc(S(=O)(=O)N3CCCCC3)c2)cc1OCC | 0 | 0 | 0 | 0 | 0 | 0
Cn1c(=O)c2[nH]c(CCCC(=O)O)nc2n(Cc2ccccc2)c1=S | 0 | 0 | 0 | 0 | 0 | 0
Cc1ccc(OCCCSc2ncccn2)cc1C | ? | - | 0 | 0 | 0 | 69.9
COc1ccc2nc(SCc3cccc(C)c3)nc(C)c2c1 | 0 | 48 | - | 0 | 0 | -
CC1CC(=O)N(c2ccc(Br)cc2)C(=O)C1 | - | 0 | - | 0 | 0 | -
CCOC(=O)N1CCN(C(=O)/C=C/c2ccc([N+](=O)[O-])cc2)CC1 | 0 | 0 | 0 | 0 | 0 | 0
O=C(Nc1ccc(Cl)cc1)/C(=C/c1cccc(O)c1)c1nc2ccccc2s1 | 0 | 0 | - | 92 | 0 | -
COC(=O)[C@]12CCCCC=C1N(Cc1ccccc1)C(=O)[C@H](CC(=O)NCc1cccc3ccccc13)C2 | - | 0 | - | - | - | -
C#CCNC(=O)c1cc(-c2ccccc2)sc1N | - | 0 | - | - | - | -
SMILES | MITF TRPM1 HTS | Wnt act | C2C12 statin | TRPM1 prom inh | EBV LMP1 NFkB | esBAF inh
COCCNC(=O)c1cc(-c2ccc(-c3ccccc3)cc2)nc2ccccc12 | 0 | 0 | 0 | 0 | 0 | 47.4
Cc1nn(CCOc2ccccc2)c(=O)n1-c1ccccc1 | 0 | 0 | 0 | 0 | 0 | 42.6
CCOC(=O)N1CCN(C(=O)c2ccc3c(c2)sc2nc(-c4ccccc4)cn23)CC1 | 0 | - | 0 | 0 | 0 | 79
Cn1cccc1/C=N/NC(=O)c1cccs1 | 0 | 0 | 0 | 0 | 0 | 0
CC1(C)CC(=O)C(/C=N/n2cnc3ccccc3c2=O)=C(O)C1 | - | - | 0 | 0 | 0 | 48.8
N#CC1=C(N)C(C#N)(C#N)[C@H](c2cccnc2)[C@H]2CN(C(=O)OCc3ccccc3)CC=C12 | 0 | 0 | 0 | 0 | 0 | 0
Cc1sc(NC(=S)NC(=O)C(C)(C)C)c(C(N)=O)c1C | 0 | - | 0 | 0 | 0 | 47.4
COCc1cc(=O)[nH]c(SCC(=O)Nc2ccccc2)n1 | 0 | 0 | 101.6 | 0 | 0 | 0

Assay outcomes (PubChem BioAssay)
